# Experimental data taken from PubChem BioAssay.
# Unmarked numbers belong to inactive results. The rule behind the calls is not given here.
# Target: Pantothenate synthetase (Mycobacterium tuberculosis (strain ATCC 25618 / H37Rv)) (UniProt P9WIL5)
# Assay: Recombinant Mtb pantothenate synthetase (PanC) inhibitors, coupled enzyme, confirmatory (AID 375);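 note: 0% = full reaction with vehicle and 100% = no enzyme background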
# Conditions: coupled enzyme assay; at 10 µM, stronger effect = higher value
# Chain of Pantothenate synthetase (Mycobacterium tuberculosis (strain ATCC 25618 / H37Rv)) (P9WIL5 whole entry, looked up): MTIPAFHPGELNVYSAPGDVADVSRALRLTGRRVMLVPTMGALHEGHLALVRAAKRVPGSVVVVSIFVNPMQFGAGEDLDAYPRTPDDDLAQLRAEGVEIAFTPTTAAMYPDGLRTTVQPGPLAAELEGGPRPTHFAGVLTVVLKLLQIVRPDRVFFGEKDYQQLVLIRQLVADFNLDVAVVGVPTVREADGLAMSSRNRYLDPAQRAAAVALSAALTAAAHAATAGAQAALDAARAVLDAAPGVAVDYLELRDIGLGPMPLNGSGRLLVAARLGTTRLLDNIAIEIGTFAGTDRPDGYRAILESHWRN
row,SMILES,inhibition [%]
1,CC(C)CCn1c(N)c(S(=O)(=O)c2cccs2)c2nc3ccccc3nc21,0
2,Cc1nnc(NC(=O)CSc2nnc(-c3ccc(S(=O)(=O)N4CCCC4)cc3)n2C)s1,8
3,COc1ccc(-n2c(=O)c3c4c(sc3n3cnnc23)CC(C)CC4)cc1 (stereo not given),1
4,Cn1cnnc1SCC(=O)NCc1cccc(C(F)(F)F)c1,0
5,c1ccc(-c2nnc(-c3ccco3)n2-c2ccccc2)cc1,0
6,CCCCP(=O)(CCCC)Cc1ccccc1O,0
7,Cc1cc(C(=O)OCC(=O)N2c3ccccc3CC2C)c(C)o1 (stereo not given),3
8,O=C(Cn1cccc1C(=O)c1ccccc1)NCCN1CCOCC1,0
9,CCCc1c(OCCCCc2nn[nH]n2)ccc(C(C)=O)c1O,0
10,O=S(=O)(c1ccc2c(c1)nc1n2CCC1)N1CCOCC1,0
11,O=C(CN(Cc1ccc2c(c1)OCO2)C(=O)CNS(=O)(=O)c1ccccc1)NCc1ccco1,0
12,COc1ccc(CCNc2nc(N3CCOCC3)nc(N3CCOCC3)n2)cc1OC,0
13,O=C(Nc1ccc2oc(-c3ccncc3)nc2c1)c1cccs1,0
14,COc1cc(NC(=O)Nc2cccc(Cl)c2)c(OC)cc1NC(=O)CN1CCCCC1,2
15,CS(=O)(=O)NCC(c1cccnc1)N1CCN(c2ccc(F)cc2)CC1 (stereo not given),1
16,Cc1ccc(-c2nnc3c4ccccc4c(C)nn23)cc1NC(=O)c1ccco1,0
17,CCCCCCOC(=O)C(C#N)c1nc2ccccc2nc1N1CCCCC1 (stereo not given),0
18,COC(=O)C1=C(C)C(c2cccs2)NC(=O)N1C (stereo not given),0
19,CCCOc1ccc([C@@H]2C3CN(C(=O)OCC)CC=C3C(C#N)=C(N)C2(C#N)C#N)cc1OC (stereo not given in full),1
20,Cc1cc(NC(=O)c2cnn3cccnc23)no1,3

row,SMILES,inhibition [%]
1,COc1ccc(C(=O)N2CCOCC2)cc1Br,6
2,O=c1c2ccccc2c(/C=N/n2cnnc2)c(O)n1-c1ccccc1,2
3,CCN1C(=C2C(=O)c3ccccc3C2=O)C=Cc2ccccc21,0
4,Cn1nnnc1SCC1=C(C(=O)O)N2C(=O)[C@@H](NC(=O)[C@H](O)c3ccccc3)[C@H]2SC1,0
5,O=C(CSc1nc2ccccc2o1)NC(=O)NCc1ccco1,0
6,CCOc1cc(C2C(C(=O)c3ccccc3)=C(C(=O)OC)Nc3nnnn32)ccc1O (stereo not given),0
7,COC(=O)c1ccccc1NC(=O)C1CC=CCC1C(=O)O (stereo not given),0
8,N#C/C(=C(/O)CN1CCOCC1)c1nc2ccccc2s1,0
9,CCCCN(C)C(=O)c1cn(C)c2ccc(S(=O)(=O)N(C)C)cc2c1=O,0
10,CCN1CCN(CCCNC(=O)C2c3ccccc3C(=O)N(C)C2c2ccc(OC)cc2)CC1 (stereo not given),0
11,O=C(Nc1ccc2c(c1)OCO2)C1CCCN1C(=O)Nc1ccccc1F (stereo not given),3
12,COC(=O)c1ccccc1NC(=O)C1CCCCC1C(=O)O (stereo not given),0
13,CCOC(=O)C(C)Sc1nnc(Cc2cc(=O)[nH]c(=O)[nH]2)n1-c1ccc(Cl)cc1 (stereo not given),0
14,CC1CCCC(NC(=O)CSc2ncccc2C(=O)O)C1C (stereo not given),0
15,Cc1cccc(N(C)C(=O)c2cc3cc4ccc(C)cc4nc3o2)c1,0
16,Cn1c([N+](=O)[O-])cnc1COC(N)=O,0
17,COc1ccc(-n2ncc3c(N4CCN(c5cccc(C)c5C)CC4)ncnc32)cc1,0
18,O=C1CC(c2ccc(Cl)cc2)n2nc(N3C(=O)c4ccccc4C3=O)nc2N1 (stereo not given),5
19,CN=C(Nc1cc(C)nn1-c1ccccc1)c1ccccc1,0
20,CCOC(=O)Cc1csc(NC(=O)CSc2nnc(C(C)C)n2CC)n1,0
